About 83,000 compounds went through this panel and 20% of them were active in at least one assay; those are over-represented in the sample as a whole.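 How to read the values: 0–100, growth inhibition (40 = 60% inhibited); 0, no net growth; -100 to 0, cell death (-40 = 40% of starting cells died; -100 = all dead).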 Active and inactive are the calls of the source. How the source made its calls: active means growth percent below 10; inactive means the rest.

The values that follow come from PubChem BioAssay (NCI).

The test concerns HL-60(TB) leukemia. Put plainly: NCI-60 one-dose screen, 48 h (100 = growth as untreated, 0 = no growth, -100 = all killed). As to conditions: 10 µM unless noted.
With `CC(C)(C)CC(C)(C)Nc1c(-c2ccc3c(c2)OCO3)nc2cnccn12`, the growth was 77.8% (inactive). Take `Cc1ccc2c(n1)C[C@H](C(C)(C)O)CC[C@H]2C`: the growth was 103% (inactive).

For the compound `Cc1cccc(Cc2cnc(NC(=O)CCCOc3ccc(Cl)cc3)s2)c1`, the growth was -34.2% (active).

For `CCOC(=O)c1cnn(-c2ccc(S(N)(=O)=O)cc2)c1N`, the growth was 92.9% (inactive). Then `O=C1OCC2=C1C(c1cccc(Br)c1)c1cc3c(cc1N2CCO)CCC3` (stereo not given), with -25.5% (active); and `N#Cc1c(-c2ccccc2)nc2c(c(-c3ccccc3)nn2-c2ccccc2)c1-c1ccc(N2CCOCC2)cc1`, with 65.4% (inactive).

As for `ON=C(C1CCCCC1)C1CCCCC1`, the growth was 96.7% (inactive).

As for `S=c1[nH]c(=S)c2c(-c3ccccc3)c(-c3ccccc3)oc2[nH]1`, the growth was 94.9% (inactive). `c1ccc2c(c1)Sc1ccccc1S2`: the growth is 107% (inactive). Then `CCOC(=O)OCC(=O)[C@@]1(O)CC[C@H]2[C@@H]3CCC4=CC(=O)CC[C@]4(C)[C@H]3[C@@H](O)C[C@@]21C`, with 108% (inactive). Turning to `CC[C@H](CO)Nc1nc(NCc2ccccc2)c2ncn(C(C)C)c2n1`, the growth was 48.1% (inactive).

Regarding `O=C(Nc1ccc(F)c(Cl)c1)Nc1ccc(Cl)c(Cl)c1`, the growth was 25% (inactive). For `COc1c(B(O)O)cccc1-c1cc(C)c2c(ccc3[nH]ncc32)n1`, the growth is 23.8% (inactive). Regarding `COc1cc(C(=O)N2CCN(c3ccccc3OC)CC2)c(NC(=O)c2cnccn2)cc1OCc1ccccc1`, the growth was 47.5% (inactive).

As for `O=c1ccn(C2CCCO2)c(=O)[nH]1` (stereo not given), the growth is 111% (inactive).

For the compound `COC(=O)c1ccc2c(c1)Oc1ccc(Cl)cc1-c1cc(C)nn1-2`, the growth is 103% (inactive). Take `COc1ccc(-n2nnnc2-c2cn[nH]c2C(F)(F)F)cc1`: the growth is 98.3% (inactive). The same measure for `OC(c1cccc(C(F)(F)F)c1)c1cnccc1NC1CCCCC1` (stereo not given): 45.3% (inactive); for `COc1ccc2c(c1)sc1nc(-c3ccccc3)c(-c3cccc4ccccc34)n12`: 6.59% (active). Then `COc1ccc(-c2cc(-c3ccc(Nc4nc(Nc5ccccc5)nc(Nc5ccc(Cl)cc5)n4)cc3)nc(N)c2C#N)cc1`, with 33.1% (inactive). Then `CCCC(=O)NNc1[nH]c(-c2cc(OC)c(OC)c(OC)c2)cc1C(=O)OCC`, with -11.1% (active); and `C=CN(C(=O)N1CCN(c2cc3c(cc2F)c(=O)c(C(=O)O)cn3C2CC2)CC1)c1nc(-c2ccc(Cl)cc2)cs1`, with 10.7% (inactive). For the compound `O=C1/C(=C/C(Cl)=C/c2ccccc2)SC(=S)N1CCc1ccc(O)cc1`, the growth is -7.15% (active).

Turning to `O=C(Nc1ccc(Cl)cc1)Nc1ccc(Oc2nncc3ccccc23)cc1`, the growth is 3.65% (active).

As for `O=C(Nc1nc2ccc(F)cc2s1)c1cccnc1Nc1ccc(Cl)cc1Cl`, the growth is 26.5% (inactive). Take `O=c1[nH]c2ccc(Cl)cc2c2ccccc12`: the growth is 130% (inactive). Then `COc1ccc2c(c1)oc1c(C)c3c(c(C)c12)C(=O)N(Nc1ccccc1)C3=O`, with 107% (inactive); and `CN1CCN(Cc2ccc(NC(=O)c3[nH]ncc3Nc3ncnc4c3CCC4)cc2)CC1`, with -22.1% (active); and `Nc1cc2c(cc1N)-c1cc(N)c(N)cc1C2`, with 103% (inactive). The same measure for `CC[C@H](C)[C@H](N)C(=O)O`: 115% (inactive). The same measure for `COc1ccc2nc3cc(Cl)ccc3c(NCCNCC(O)CO)c2c1` (stereo not given): 15.6% (inactive); for `Cc1ccc(-c2nc(-c3cn(C)c4ncccc34)cs2)cc1`: 16.2% [100 µM] (inactive). Turning to `CCN1CCC2(CC1)NC(=O)c1c(c3ccc(Cl)c(Cl)c3n1C)C2C#N` (stereo not given), the growth was 30.2% (inactive). For `Ic1ccccc1-c1ccccc1`, the growth was 81.2% (inactive). Then `CCCCCCCO`, with 114% (inactive); and `Cc1ccc(-n2c(C)nn3c(=O)c4c5c(sc4nc23)CN(C)CC5)cc1`, with 96.7% (inactive); and `COc1cc2c(-c3cc4c(cc3CNCCc3ccc5c(c3)OCO5)OCO4)cccc2c(OC)c1O`, with 71.3% (inactive). The same measure for `N#CC1=C(N)Oc2c(ccc3ccccc23)C1c1cc2ccccc2n2nnnc12` (stereo not given): -32.7% (active). Take `O=C(Cn1c2ccccc2c2ccncc21)N/N=C\c1ccc2ccccc2c1`: the growth is 40.5% (inactive). Then `COCCCOc1cc(C[C@@H](C[C@H](N)[C@@H](O)C[C@H](C(=O)NCC(C)(C)C(N)=O)C(C)C)C(C)C)ccc1OC`, with 111% (inactive).
